The target of test [1] is sheep Cyclooxygenase-2 (Cox2), PTGS2 (gene 443460) (UniProt P79208). Nature of the test: NVS_ENZ_oCOX2: NovaScreen (NVS) Enzymatic Assay for sheep Cyclooxygenase-2 (Cox2) (AID 2283231). An outline of the steps:
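Enzyme extracted from ovine placenta tested cell-free; activity read colorimetrically by absorbance 0.66 hour after dosing. Primary screen in duplicate at 25 uM; hits rerun as concentration series to 50 uM, loss of signal versus DMSO baseline.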

Test [2] concerns rat Monoamine Oxidase, MAO-A, Peripheral (MAOAP), gene 29253. The experiment in a line: NVS_ENZ_rMAOAP: NovaScreen (NVS) Enzymatic Assay for rat Monoamine Oxidase, MAO-A, Peripheral (MAOAP) (AID 2283237). An outline of the steps:
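Scintillation counting tracked MAO-A activity in a cell-free rat liver mitochondrial membrane prep, read 1.17 hours after compound addition. Single-point duplicate testing at 25 uM preceded concentration-response follow-up; activity was fitted relative to DMSO.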

Test [3] addresses sheep Cyclooxygenase-1 (Cox1), PTGS1 (gene 443551) (UniProt P05979). The experiment in a line: NVS_ENZ_oCOX1: NovaScreen (NVS) Enzymatic Assay for sheep Cyclooxygenase-1 (Cox1) (AID 2283239).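 Note: actives reduce cyclooxygenase activity so potencies are for inhibitors.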 An outline of the steps:
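Colorimetric enzyme readout using sheep seminal-vesicle cyclooxygenase-1, measured 0.66 h post-dosing. Single-concentration duplicates at 25 uM first, then concentration series for actives, with DMSO as baseline and plate controls.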

For test [4], the target named is rat Acetylcholinesterase (AChE), Ache (gene 83817) (UniProt P37136). The experiment in a line: NVS_ENZ_rAChE: NovaScreen (NVS) Enzymatic Assay for rat Acetylcholinesterase (AChE) (AID 2283233). A digest of the protocol:
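Compounds first screened at 25 uM in duplicate, then those passing threshold tested in concentration series up to 50 uM, against AChE from rat brain membranes. Enzyme activity read by absorbance at 0.33 h; inhibition scored versus DMSO.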

In test [5] the target is human Vascular Endothelial Growth Factor Receptor 2 (VEGFR2), KDR (gene 3791) (UniProt P35968). Nature of the test: NVS_ENZ_hVEGFR2: NovaScreen (NVS) Enzymatic Assay for human Vascular Endothelial Growth Factor Receptor 2 (VEGFR2) (AID 2283230). A digest of the protocol: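 Cell-free recombinant VEGFR2 kinase, fluorescent substrate with electrophoretic mobility-shift separation; read 1 h after dosing. Screened at 25 uM in duplicate, hits to concentration-response up to 50 uM; loss-of-signal versus DMSO.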

For test [6], the target named is rat Adenylate Cyclase, Forskolin Stimulated, Adcy5 (gene 64532) (UniProt Q04400). The experiment in a line: NVS_ENZ_rACFSKBinding: NovaScreen (NVS) Enzymatic Assay for rat Adenylate Cyclase, Forskolin Stimulated (AID 2283232). An outline of the steps:
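Chemicals were first tested at 25 uM in duplicate, then hits run as concentration series with top concentration 50 uM. Enzyme source was rat forebrain membranes; radiometric filter read-out after 1 h, referenced to DMSO.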

Test [7] addresses rat Monoamine Oxidase, MAO-B, Central (MAOBC), Maob (gene 25750) (UniProt P19643). The experiment in a line: NVS_ENZ_rMAOBC: NovaScreen (NVS) Enzymatic Assay for rat Monoamine Oxidase, MAO-B, Central (MAOBC) (AID 2283238). An outline of the steps:
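Here MAO-B activity in rat brain preparations is quantified radiometrically, counts taken at 1.17 hours. Concentration-response runs reach 50 uM, with plate controls, and values are fitted as loss of signal from the DMSO baseline.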

Test [8] has as its system bovine Angiotensin II Receptor Type 2 (AT2), gene 407157. Nature of the test: NVS_GPCR_bAT2: NovaScreen (NVS) G Protein-Coupled Receptor Assay for bovine Angiotensin II Receptor Type 2 (AT2) (AID 2283240). An outline of the steps: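 Radioligand displacement on bovine cerebellar membranes, 1 hour incubation, filter-based scintillation counting; loss of signal vs DMSO. Duplicate single-point screen at 25 uM, then concentration-response to 50 uM maximum.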

Test [9] deals with bovine Dopamine Receptor (DR), Non-selective Binding, DRD1 (gene 281125) (UniProt Q95136). The experiment in a line: NVS_GPCR_bDR_NonSelective: NovaScreen (NVS) G Protein-Coupled Receptor Assay for bovine Dopamine Receptor (DR), Non-selective Binding (AID 2283241). An outline of the steps: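 Filter-based radioligand binding with bovine striatal membrane, incubated 1 h; DMSO as negative baseline. Initial duplicate single-point test at 25 uM preceded concentration series for actives.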

Test [10] concerns the target rat Catechol-O-Methyl Transferase (COMT), Comt (gene 24267) (UniProt P22734). Nature of the test: NVS_ENZ_rCOMT: NovaScreen (NVS) Enzymatic Assay for rat Catechol-O-Methyl Transferase (COMT) (AID 2283235). An outline of the steps: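 Rat dorsal striatum extract served as COMT source; product quantified by HPLC/spectrophotometry, read at 0 h after dosing. Primary single-concentration screen at 25 uM, followed by concentration series to a 50 uM maximum.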

Structures are written as SMILES. Records with an inconclusive call do not appear. Activity calls are given as the source filed them. Rule for the calls: active = hit-call score of the fitted dose curve at least 0.9, where 1 is the maximum; inconclusive = response in the unintended direction; inactive = score below 0.9.

Broadly, the AC50 is the midpoint of the concentration-response curve, whichever way the signal moves.

Chain of bovine Dopamine Receptor (DR), Non-selective Binding, DRD1 (gene 281125) (Q95136 whole entry, looked up): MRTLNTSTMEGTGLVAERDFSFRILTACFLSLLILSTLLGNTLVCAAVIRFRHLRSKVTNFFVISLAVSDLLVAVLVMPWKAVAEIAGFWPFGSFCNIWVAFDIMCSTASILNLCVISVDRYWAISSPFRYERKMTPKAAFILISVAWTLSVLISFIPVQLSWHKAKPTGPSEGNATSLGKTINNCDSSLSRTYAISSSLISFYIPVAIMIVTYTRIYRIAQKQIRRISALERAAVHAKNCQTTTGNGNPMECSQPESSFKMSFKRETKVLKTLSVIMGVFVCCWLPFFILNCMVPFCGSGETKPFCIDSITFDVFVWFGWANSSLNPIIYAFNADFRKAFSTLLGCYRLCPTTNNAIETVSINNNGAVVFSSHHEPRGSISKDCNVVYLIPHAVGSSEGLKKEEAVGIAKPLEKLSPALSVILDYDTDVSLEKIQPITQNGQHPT
Chain of sheep Cyclooxygenase-1 (Cox1), PTGS1 (gene 443551) (P05979 whole entry, looked up): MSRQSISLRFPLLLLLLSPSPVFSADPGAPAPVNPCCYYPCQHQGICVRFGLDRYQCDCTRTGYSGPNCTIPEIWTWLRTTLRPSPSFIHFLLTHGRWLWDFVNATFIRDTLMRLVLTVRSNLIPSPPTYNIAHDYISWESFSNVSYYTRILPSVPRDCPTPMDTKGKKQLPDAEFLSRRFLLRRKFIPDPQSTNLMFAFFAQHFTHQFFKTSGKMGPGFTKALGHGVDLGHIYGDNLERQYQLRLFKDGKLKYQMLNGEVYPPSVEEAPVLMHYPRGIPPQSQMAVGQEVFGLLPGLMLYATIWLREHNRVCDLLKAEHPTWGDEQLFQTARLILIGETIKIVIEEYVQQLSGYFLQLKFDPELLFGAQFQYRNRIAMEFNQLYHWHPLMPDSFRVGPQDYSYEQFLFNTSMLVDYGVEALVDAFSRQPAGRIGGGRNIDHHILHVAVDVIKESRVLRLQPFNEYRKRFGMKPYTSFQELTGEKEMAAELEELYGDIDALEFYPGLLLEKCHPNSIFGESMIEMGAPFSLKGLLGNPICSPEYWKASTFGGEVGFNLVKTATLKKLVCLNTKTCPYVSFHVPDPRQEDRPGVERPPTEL
Chain of rat Monoamine Oxidase, MAO-B, Central (MAOBC), Maob (gene 25750) (P19643 whole entry, looked up): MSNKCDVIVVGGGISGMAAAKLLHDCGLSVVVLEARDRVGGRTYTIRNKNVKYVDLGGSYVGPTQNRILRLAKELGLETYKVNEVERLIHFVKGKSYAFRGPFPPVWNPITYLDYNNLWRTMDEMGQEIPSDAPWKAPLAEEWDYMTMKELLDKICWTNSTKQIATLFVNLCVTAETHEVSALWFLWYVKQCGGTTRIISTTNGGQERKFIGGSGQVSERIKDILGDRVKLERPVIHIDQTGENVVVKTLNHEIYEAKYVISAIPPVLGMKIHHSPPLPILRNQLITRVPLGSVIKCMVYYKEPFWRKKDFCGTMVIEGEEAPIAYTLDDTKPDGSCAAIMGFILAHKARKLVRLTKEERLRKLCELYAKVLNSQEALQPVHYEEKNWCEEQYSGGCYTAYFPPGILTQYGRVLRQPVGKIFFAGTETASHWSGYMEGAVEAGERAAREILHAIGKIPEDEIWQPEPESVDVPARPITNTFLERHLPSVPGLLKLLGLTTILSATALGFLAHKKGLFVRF
Chain of human Vascular Endothelial Growth Factor Receptor 2 (VEGFR2), KDR (gene 3791) (P35968 whole entry, looked up): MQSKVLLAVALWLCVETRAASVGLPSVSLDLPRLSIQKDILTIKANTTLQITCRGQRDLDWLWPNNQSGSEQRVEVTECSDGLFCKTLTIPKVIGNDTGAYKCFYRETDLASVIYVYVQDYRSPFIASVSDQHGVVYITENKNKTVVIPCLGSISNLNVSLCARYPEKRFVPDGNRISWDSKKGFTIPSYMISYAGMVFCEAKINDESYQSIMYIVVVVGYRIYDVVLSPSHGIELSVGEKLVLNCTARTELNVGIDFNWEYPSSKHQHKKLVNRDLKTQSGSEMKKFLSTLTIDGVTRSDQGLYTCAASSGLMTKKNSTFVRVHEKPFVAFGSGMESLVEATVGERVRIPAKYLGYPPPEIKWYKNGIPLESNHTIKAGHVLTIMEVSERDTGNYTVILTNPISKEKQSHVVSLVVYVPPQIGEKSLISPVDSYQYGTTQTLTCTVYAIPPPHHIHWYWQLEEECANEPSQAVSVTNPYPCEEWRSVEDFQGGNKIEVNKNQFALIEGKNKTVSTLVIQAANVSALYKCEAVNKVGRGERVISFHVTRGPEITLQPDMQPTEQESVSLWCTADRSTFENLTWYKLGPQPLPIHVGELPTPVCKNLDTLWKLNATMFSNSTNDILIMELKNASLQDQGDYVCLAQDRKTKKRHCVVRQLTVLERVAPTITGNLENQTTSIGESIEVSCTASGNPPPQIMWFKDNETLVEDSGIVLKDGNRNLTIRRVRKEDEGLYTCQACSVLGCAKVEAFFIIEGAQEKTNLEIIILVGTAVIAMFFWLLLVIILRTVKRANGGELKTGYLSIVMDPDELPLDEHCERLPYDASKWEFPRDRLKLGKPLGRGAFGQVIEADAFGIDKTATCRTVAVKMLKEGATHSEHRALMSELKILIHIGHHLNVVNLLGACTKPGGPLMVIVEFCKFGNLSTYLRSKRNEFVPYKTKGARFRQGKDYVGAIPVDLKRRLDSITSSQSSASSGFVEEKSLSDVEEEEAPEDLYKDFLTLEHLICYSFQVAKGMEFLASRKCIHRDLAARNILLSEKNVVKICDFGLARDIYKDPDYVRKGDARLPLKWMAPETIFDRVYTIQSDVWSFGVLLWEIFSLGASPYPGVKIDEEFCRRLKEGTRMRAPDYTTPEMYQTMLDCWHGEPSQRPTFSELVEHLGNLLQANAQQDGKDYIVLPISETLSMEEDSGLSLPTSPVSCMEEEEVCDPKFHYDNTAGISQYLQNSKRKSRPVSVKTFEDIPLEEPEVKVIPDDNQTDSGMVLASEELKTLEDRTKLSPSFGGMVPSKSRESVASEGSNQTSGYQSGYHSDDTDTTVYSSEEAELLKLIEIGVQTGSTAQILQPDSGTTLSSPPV
Chain of sheep Cyclooxygenase-2 (Cox2), PTGS2 (gene 443460) (P79208 whole entry, looked up): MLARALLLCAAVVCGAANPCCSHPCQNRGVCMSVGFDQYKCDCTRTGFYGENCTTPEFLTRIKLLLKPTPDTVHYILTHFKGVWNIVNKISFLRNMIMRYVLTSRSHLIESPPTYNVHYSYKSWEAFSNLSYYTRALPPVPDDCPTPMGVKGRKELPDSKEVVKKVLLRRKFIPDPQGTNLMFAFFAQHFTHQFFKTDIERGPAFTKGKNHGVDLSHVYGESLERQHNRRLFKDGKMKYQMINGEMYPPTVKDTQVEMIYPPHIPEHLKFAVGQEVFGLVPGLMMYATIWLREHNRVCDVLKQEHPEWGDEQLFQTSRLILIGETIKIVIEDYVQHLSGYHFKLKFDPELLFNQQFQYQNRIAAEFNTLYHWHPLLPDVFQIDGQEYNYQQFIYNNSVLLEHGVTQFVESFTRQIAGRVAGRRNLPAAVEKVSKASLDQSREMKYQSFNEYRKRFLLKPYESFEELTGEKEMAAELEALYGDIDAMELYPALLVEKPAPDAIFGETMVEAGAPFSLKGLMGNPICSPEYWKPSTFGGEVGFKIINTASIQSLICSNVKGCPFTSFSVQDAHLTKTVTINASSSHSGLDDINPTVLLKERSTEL
Chain of rat Acetylcholinesterase (AChE), Ache (gene 83817) (P37136 whole entry, looked up): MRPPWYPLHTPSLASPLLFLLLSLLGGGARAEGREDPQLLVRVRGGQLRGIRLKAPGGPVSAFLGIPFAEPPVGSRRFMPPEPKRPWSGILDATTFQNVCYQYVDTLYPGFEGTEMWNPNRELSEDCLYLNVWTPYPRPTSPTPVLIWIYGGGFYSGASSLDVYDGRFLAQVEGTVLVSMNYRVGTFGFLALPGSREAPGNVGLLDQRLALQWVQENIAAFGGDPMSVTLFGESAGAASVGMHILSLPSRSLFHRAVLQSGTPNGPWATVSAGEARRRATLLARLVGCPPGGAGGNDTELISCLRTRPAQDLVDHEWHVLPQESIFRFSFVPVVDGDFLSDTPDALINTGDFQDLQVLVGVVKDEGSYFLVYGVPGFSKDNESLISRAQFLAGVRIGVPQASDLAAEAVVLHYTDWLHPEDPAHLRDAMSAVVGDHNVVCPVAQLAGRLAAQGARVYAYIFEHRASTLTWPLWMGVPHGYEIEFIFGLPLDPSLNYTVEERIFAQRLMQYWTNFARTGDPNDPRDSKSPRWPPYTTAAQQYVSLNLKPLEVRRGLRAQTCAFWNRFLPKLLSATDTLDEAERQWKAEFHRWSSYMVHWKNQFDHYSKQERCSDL
Chain of rat Catechol-O-Methyl Transferase (COMT), Comt (gene 24267) (P22734 whole entry, looked up): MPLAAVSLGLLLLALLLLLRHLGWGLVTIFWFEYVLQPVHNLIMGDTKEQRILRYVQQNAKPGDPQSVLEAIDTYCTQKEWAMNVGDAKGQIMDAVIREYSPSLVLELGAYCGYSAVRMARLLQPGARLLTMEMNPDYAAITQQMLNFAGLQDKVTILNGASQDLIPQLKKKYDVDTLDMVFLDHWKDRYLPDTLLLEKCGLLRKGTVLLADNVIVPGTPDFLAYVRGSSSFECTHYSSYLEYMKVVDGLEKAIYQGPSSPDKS

For the compound `CC12CC1(C)C(=O)N(c1cc(Cl)cc(Cl)c1)C2=O` (stereo not drawn), the AC50 in test [1] was 3.77 µM (active). Also, the outcome in [2] and in [3] was inactive.

`O=c1[nH]c(=O)[nH]c(=O)[nH]1`: the compound was classed as inactive in test [1].

For the compound `CC(C)(OO)c1ccccc1`, the AC50 was 6.28 µM (active) in [1] and 2.76 µM (active) in test [3].

Take `COc1cc2c(cc1OC)[C@@]13CCN4CC5=CCO[C@H]6CC(=O)N2[C@H]1[C@H]6[C@H]5C[C@H]43`: the AC50 in test [4] is 18.1 µM (active).

For the compound `CC(=O)[O][Hg][c]1ccccc1`, the compound was called inactive in test [5]. Moreover, the half-maximal activity concentration (AC50) is 26.8 µM (active) in test [6], 1.13 µM (active) in test [2], 25 µM (active) in test [7] and 37.4 µM (active) in [8].

As for `CCC(C)(C)c1ccc(O)c(C(C)(C)CC)c1`, the compound was classed as inactive in [5].

As to `ClC1(Cl)C2(Cl)C3(Cl)C4(Cl)C(Cl)(Cl)C5(Cl)C3(Cl)C1(Cl)C5(Cl)C24Cl` (stereo not drawn), the call in [1] was inactive.

`Clc1ccc(C2(Cn3cncn3)CC(Br)CO2)c(Cl)c1` (stereo not drawn): the compound was classed as inactive in test [3].

In the case of `O=C(Nc1ccc2[nH]ccc2c1)c1cc2cc(F)ccc2n1Cc1cccc(F)c1`, the compound was classed as inactive in [5] and in test [8].

`COc1cc(OC)nc(NC(=O)NS(=O)(=O)c2ncccc2C(=O)N(C)C)n1`: the compound was called inactive in test [1]. Moreover, the half-maximal activity concentration (AC50) in test [3] was 7.06 µM (active).

As to `ClC(Cl)=C(Cl)C(Cl)=C(Cl)Cl`, the call in test [3] was inactive.

For the compound `O=C(O)C(F)(F)C(F)(F)C(F)(F)C(F)(F)C(F)(F)C(F)(F)C(F)(F)C(F)(F)C(F)(F)C(F)(F)F`, the call in [3] was inactive.

On to `Cl/C=C\C[N+]12CN3CN(CN(C3)C1)C2`, for which, in test [3], the half-maximal activity concentration (AC50) was 5.46 µM (active).

Take `C=C(C)C(=O)[O][Sn]([CH2]CCC)([CH2]CCC)[CH2]CCC`: the compound was called inactive in test [6]. Further, the AC50 in test [8] is 25 µM (active); in [9] it was 10.6 µM (active).

In the case of `ClCCBr`, in [3], the result was inactive.

Regarding `Oc1cccc2cccnc12`, the AC50 in test [10] is 1.53 µM (active). Further, the result in test [7] was inactive.

In the case of `CCCCCCCCCl`, in test [3], the AC50 was 0.0723 µM (active).

As for `COC(=O)Cc1ccccc1`, in test [3], the result was inactive.

As for `CCCCCCCCc1ccc(O)cc1`, the compound was classed as inactive in test [5].

As for `O=[N+]([O-])c1ccc2c3c(cccc13)CC2`, the concentration at half-maximal activity (AC50) in test [3] was 18.9 µM (active).

Regarding `COP(=S)(OC)Oc1ccc(Sc2ccc(OP(=S)(OC)OC)cc2)cc1`, the outcome in test [5] was inactive.

Regarding `CC(=O)C(Cl)C(=O)N(C)C` (stereo not drawn), the compound was classed as inactive in [3].

Consider `CC(C)(C)c1cc(O)ccc1O`, for which the values for the AC50 in test [1] and in [3] were 6.85 µM (active) and 11 µM (active), respectively.

For `CC(C)(C)CC(C)(C)c1ccc(O)cc1`, the result in [5] and in test [1] was inactive.

Take `Nc1cccc2ccccc12`: the half-maximal activity concentration (AC50) in [3] was 13.6 µM (active).

For `CCN1CCC2(CC1)COc1cc3c(cc12)N(C(=O)c1ccc(-c2ccc(-c4nnc(C)o4)cc2C)cc1)CC3`, the half-maximal activity concentration (AC50) in test [4] is 3.06 µM (active); in [2], 23.4 µM (active); in [3], 4.68 µM (active); in [9], 9.79 µM (active). In addition, the result in test [7] was inactive.

With `CCOC(=O)Nc1cccc(OC(=O)Nc2ccccc2)c1`, the AC50 in test [3] is 8.56 µM (active).

As for `CCC(=O)C(CC(C)N(C)C)(c1ccccc1)c1ccccc1` (stereo not drawn), the concentration at half-maximal activity (AC50) in test [7] was 2.99 µM (active); in [9] it was 6.89 µM (active).

As to `Nc1ccc(-c2ccc(N)c(Cl)c2)cc1Cl`, the concentration at half-maximal activity (AC50) in test [3] is 1.64 µM (active).

For the compound `O=C1C2(Cl)C3(Cl)C4(Cl)C(Cl)(Cl)C5(Cl)C3(Cl)C1(Cl)C5(Cl)C24Cl` (stereo not drawn), the call in [5] was inactive.

Consider `Oc1ccc(-c2ccccc2)cc1`, for which, in test [3], the result was inactive.

For `OCc1ccco1`, the AC50 in test [3] is 6.01 µM (active).

With `CC(C)(c1ccccc1)c1ccc(O)c(C(C)(C)c2ccccc2)c1`, the result in test [5] was inactive.

`CCOC(=O)/C=C(C)/C=C/C[C@@H](C)CCCC(C)C`: the AC50 in test [3] was 31.3 µM (active).
